For some of these results: Measured potencies and affinities stand elsewhere.

What all share (design): scale not given: direction of the effect not stated beside the values
The target of assay [1] is Protein translocase subunit SecA (Escherichia coli (strain K12)) (UniProt P10408). Description: Assay to Identify E. coli SecA ATPase Inhibitors. The class given is functional. As to conditions: 30 µM.
For assay [2], the target named is T1, Ubiquitin-activating enzyme e1, putative (Leishmania donovani (strain BPK282A1)) (UniProt E9BSI1).
T1 sequence (whole entry): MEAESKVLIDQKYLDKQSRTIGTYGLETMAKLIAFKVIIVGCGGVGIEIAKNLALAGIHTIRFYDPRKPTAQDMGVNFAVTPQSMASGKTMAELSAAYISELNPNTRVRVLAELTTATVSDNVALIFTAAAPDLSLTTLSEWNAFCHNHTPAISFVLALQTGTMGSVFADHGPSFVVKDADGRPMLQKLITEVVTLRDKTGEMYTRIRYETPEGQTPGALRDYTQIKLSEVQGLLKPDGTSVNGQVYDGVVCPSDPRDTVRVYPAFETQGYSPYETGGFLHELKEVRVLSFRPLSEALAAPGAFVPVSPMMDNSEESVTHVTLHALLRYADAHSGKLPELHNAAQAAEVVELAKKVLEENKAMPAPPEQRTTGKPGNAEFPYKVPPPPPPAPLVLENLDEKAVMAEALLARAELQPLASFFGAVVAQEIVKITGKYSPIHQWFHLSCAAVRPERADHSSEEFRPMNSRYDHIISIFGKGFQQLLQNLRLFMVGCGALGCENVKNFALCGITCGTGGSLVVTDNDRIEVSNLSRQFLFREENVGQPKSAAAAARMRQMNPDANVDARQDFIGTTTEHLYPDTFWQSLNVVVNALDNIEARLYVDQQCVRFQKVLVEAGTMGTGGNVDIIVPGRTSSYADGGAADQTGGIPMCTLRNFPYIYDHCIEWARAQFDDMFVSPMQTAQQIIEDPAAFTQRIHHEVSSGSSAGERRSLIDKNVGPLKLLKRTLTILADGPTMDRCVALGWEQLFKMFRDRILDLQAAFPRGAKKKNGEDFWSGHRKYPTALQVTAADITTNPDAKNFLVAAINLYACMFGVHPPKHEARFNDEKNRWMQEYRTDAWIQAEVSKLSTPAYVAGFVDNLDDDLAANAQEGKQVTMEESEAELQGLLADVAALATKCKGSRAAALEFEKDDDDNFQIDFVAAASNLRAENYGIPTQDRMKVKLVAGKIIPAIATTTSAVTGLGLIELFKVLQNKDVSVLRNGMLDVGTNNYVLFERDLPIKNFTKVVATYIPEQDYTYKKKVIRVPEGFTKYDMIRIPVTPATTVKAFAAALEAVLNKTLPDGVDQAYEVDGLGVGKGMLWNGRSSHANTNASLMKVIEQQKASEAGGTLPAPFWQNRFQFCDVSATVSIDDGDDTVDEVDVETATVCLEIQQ
Description: Leishmania donovani Ubiquitin Activating Enzyme (LdE1). The class given is functional. As to conditions: 30 µM.

The target in assay [3] is AMP-activated protein kinase, AMPK (Homo sapiens) (UniProt P54646+O43741+P54619+Q9UGJ0+Q9Y478+Q13131+Q9UGI9). Description: AMP-dependent Kinase enzyme assay. An in vitro enzyme assay that detects ADP turnover that is directly proportional to AMPK activity. This uses naive AMPK that is activated during the assay with MK-8722. The class given is functional. The following applies: 30 µM.

The target in assay [4] is Sialic acid-binding Ig-like lectin 9 (Homo sapiens) (UniProt Q9Y336). Description: Hs-Siglec9 ALPHAscreen SOP 20170721. The following applies: 10 µM. In general terms: Bead proximity is the source of the signal in Alpha formats.
The test system of the next assay is Trypanosoma cruzi. In words: Trypanosoma cruzi phosphomannomutase and mannose-1-phosphate guanylyltransferase assay. As to conditions: 10 µM. The class given is functional.
In assay [5] the target is T2, Arginase-2, mitochondrial (Homo sapiens) (UniProt P78540).
T2 sequence (whole entry): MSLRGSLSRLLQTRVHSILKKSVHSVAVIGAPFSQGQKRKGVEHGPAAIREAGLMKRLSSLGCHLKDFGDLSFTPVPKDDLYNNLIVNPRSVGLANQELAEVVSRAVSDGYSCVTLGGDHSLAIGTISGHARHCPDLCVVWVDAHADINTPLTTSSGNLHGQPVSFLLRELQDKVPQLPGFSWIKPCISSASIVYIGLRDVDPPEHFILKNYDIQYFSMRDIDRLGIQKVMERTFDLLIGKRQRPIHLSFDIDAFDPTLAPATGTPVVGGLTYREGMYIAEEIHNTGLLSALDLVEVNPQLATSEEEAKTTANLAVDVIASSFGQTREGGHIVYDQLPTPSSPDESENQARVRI
Description: in vitro enzyme assay to detect the production of urea directly proportional to the activity of Arginase II. Note: in the data most compounds retested in dose-response had high values. The class given is functional. The following applies: 33.3 µM.

Assay [6] concerns the target T3, Proteasome subunit beta (Trypanosoma cruzi) (UniProt O96673).
T3 sequence (whole entry): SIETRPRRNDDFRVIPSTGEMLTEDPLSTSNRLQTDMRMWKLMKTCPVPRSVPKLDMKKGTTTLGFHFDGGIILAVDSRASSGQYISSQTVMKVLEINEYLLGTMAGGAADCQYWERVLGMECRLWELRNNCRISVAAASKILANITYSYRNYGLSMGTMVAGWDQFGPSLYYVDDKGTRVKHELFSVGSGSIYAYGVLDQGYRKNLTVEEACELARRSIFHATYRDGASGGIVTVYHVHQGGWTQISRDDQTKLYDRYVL
In words: Trypanosoma cruzi proteasome chymotrypsin-like activity (TcProtChymo) assay. Note: in the data most compounds retested in dose-response had high values. The assay is classed as functional. As to conditions: 9.37 µM.

The next assay is filed under the species Homo sapiens. In words: To identify inhibition of the IFN signalling (Jak-Stat) pathway via expression of an eGFP reporter gene under the control of an IFN-stimulated response element (ISRE) containing MxA promoter. The class given is functional. As to conditions: 30 µM. For orientation: In a reporter assay the amount or activity of a reporter protein is the signal.

The target of assay [7] is T4, Tyrosyl-tRNA synthetase, putative (Trypanosoma cruzi (strain CL Brener)) (UniProt Q4DSP6).
T4 sequence (whole entry): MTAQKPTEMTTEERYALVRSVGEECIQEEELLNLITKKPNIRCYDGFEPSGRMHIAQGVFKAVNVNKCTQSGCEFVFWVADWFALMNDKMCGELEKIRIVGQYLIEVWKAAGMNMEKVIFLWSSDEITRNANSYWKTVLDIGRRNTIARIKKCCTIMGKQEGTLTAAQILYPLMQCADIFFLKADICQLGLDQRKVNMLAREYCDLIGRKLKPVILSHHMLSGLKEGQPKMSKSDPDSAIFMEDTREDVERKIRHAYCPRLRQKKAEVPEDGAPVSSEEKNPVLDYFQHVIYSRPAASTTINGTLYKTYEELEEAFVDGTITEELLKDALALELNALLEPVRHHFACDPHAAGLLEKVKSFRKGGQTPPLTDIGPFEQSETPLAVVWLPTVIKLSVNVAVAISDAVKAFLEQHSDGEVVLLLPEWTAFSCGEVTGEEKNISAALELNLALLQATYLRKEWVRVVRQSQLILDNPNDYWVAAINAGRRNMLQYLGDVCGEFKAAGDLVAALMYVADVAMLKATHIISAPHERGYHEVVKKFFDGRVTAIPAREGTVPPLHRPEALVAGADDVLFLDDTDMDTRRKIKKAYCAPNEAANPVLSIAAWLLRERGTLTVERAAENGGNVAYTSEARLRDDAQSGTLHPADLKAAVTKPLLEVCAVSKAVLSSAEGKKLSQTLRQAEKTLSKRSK
In words: Trypanosoma cruzi tyrosyl tRNA synthetase (TcYRS) _High Tyrosine SOP. Note: in the data most compounds retested in dose-response had high values. The assay is classed as functional. As to conditions: 30 µM.

The target in assay [8] is T4, Tyrosyl-tRNA synthetase, putative (Trypanosoma cruzi (strain CL Brener)). Description: Trypanosoma cruzi tyrosyl tRNA synthetase (TcYRS) SOP. The assay is classed as functional. As to conditions: 30 µM.
The target in assay [9] is Chromo domain-containing protein 1 (Saccharomyces cerevisiae (strain ATCC 204508 / S288c) (Baker's yeast)) (UniProt P32657). In words: ScCHD-1 Enzyme Inhibition Assay. Note: in the data most compounds retested in dose-response had high values. The class given is functional. As to conditions: 30 µM.
Sequence of Chromo domain-containing protein 1 (Saccharomyces cerevisiae (strain ATCC 204508 / S288c) (Baker's yeast)) (P32657 whole entry, the tested form may be a part): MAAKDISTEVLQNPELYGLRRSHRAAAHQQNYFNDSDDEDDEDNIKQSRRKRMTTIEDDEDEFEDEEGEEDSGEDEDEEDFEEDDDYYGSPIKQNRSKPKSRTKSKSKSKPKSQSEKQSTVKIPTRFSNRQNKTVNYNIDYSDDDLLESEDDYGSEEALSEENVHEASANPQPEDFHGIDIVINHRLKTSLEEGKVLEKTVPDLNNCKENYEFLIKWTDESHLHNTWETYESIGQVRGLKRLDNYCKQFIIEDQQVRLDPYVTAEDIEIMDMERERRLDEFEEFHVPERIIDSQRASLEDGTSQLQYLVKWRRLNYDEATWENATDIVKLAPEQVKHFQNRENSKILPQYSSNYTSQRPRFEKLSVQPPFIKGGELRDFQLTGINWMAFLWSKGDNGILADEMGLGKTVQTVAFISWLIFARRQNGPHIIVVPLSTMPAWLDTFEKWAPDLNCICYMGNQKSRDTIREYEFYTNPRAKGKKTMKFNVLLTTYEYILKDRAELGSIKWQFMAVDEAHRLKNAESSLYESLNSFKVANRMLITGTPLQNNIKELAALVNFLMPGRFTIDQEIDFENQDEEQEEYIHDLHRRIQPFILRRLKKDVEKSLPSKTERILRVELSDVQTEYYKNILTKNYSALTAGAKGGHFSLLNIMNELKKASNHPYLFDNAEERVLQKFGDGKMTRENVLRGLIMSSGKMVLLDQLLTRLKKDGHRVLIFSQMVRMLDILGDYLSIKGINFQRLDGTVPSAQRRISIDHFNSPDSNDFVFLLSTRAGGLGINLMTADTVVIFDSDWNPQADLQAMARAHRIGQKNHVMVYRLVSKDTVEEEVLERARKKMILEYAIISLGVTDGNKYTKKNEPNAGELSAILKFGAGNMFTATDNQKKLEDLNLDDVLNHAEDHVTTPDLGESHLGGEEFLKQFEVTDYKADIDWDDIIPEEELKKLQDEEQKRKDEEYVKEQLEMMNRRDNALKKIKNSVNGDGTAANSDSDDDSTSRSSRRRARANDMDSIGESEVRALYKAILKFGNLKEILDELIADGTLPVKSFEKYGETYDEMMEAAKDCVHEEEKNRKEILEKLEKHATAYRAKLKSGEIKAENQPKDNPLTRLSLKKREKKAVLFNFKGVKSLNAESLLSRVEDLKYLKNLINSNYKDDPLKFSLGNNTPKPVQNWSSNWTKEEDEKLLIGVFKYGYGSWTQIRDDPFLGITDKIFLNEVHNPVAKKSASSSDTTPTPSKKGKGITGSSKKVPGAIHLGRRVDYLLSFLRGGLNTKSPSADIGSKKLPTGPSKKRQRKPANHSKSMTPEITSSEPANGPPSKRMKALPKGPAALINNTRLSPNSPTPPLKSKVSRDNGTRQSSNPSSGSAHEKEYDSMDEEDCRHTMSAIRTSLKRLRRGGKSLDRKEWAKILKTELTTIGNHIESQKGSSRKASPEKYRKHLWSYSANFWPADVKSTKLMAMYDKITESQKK

Sequence of Protein translocase subunit SecA (Escherichia coli (strain K12)) (P10408 whole entry): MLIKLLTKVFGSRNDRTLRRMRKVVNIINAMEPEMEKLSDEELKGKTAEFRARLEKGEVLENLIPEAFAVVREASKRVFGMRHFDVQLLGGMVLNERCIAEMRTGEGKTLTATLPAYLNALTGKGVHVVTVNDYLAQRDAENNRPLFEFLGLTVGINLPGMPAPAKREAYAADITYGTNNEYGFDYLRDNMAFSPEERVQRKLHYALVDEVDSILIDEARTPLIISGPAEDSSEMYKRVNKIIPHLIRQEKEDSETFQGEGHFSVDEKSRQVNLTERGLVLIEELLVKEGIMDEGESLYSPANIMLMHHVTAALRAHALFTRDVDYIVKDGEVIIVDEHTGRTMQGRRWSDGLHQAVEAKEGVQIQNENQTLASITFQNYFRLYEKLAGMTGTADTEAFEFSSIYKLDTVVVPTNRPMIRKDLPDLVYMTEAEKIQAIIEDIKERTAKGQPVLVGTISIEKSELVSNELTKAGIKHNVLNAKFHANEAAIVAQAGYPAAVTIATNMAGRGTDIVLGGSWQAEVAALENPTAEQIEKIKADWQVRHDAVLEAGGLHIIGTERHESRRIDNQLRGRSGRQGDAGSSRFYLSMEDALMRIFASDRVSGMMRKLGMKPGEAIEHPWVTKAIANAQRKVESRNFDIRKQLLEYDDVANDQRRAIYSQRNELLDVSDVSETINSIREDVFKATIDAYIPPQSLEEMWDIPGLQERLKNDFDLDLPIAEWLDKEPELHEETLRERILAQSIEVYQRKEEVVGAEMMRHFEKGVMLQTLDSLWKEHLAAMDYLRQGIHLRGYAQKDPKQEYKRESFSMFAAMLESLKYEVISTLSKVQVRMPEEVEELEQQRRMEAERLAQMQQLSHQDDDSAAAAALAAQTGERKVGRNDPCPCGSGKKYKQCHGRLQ
Sequence of Sialic acid-binding Ig-like lectin 9 (Homo sapiens) (Q9Y336 whole entry): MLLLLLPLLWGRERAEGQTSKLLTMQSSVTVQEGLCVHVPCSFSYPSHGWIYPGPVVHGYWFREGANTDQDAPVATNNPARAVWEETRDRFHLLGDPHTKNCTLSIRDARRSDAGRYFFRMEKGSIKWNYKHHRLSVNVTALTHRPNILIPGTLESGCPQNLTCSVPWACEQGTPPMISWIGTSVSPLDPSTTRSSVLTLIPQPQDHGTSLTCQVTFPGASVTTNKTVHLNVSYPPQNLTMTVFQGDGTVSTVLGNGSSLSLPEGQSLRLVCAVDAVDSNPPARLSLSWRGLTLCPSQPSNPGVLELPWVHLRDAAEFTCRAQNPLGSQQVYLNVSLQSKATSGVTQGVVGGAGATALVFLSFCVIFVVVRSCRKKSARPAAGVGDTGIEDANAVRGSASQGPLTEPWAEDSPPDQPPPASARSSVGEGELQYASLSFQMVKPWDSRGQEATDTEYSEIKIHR

Take `CCC(=O)NC1CCN(c2cccc(CC)c2)CC1`: the Percent Effect in assay [1] was -7.28%; in assay [2], 3.8%; in assay [3] it was 2.12%; in assay [4] it was -4.76%; in the assay on Trypanosoma cruzi, 1.13%; in [5] it was -1.5%. For the same compound, the Percent Effect in assay [6] was 4.97%; in the assay listed under Homo sapiens it was 16.9%; in [7], 3.12%; in [8], -10.1%; in [9] it was -27.3%.
As to `N#Cc1ccc(C(=O)N2CC[C@H]3[C@@H]2CCC(=O)N3c2cccnc2)cc1`, the Percent Effect is -4.52% in assay [1]; 13.5% in assay [2]; 3.21% in [3]; -7.6% in [4]; -2.44% with Trypanosoma cruzi; 3.5% in [5]. The Percent Effect is 18.3% in assay [6]; -4.58% in the assay filed under Homo sapiens; 1.08% in [7]; 12.8% in [8]; -4.36% in assay [9].
In the case of `Cc1nn(C)c(C)c1C1CCCN1C(=O)c1cnc2n[nH]c(C)c2c1` (stereo unspecified), the Percent Effect in assay [1] was -5.23%; in [2] it was 16.2%; in assay [3], -5.44%; in [4], 13.8%; in the assay with Trypanosoma cruzi, 5.66%; in [5], 0.554%. The Percent Effect is 0% in [6]; 9.61% in the assay filed under Homo sapiens; 4.95% in assay [7]; 18.3% in assay [8]; -3.42% in assay [9].
In the case of `CC(NC(=O)Nc1cccnc1N1CCCC1)c1nncn1C` (stereo unspecified), the Percent Effect was -3.96% in [1]; 5.41% in [2]; -24% in assay [3]; 2.82% in [4]; 7.45% with Trypanosoma cruzi; -2.81% in assay [5]. Besides, the Percent Effect is -0.901% in [6]; 23.6% in the assay filed under Homo sapiens; 5.42% in assay [7]; 16.1% in assay [8]; -9.41% in assay [9].
For the compound `COC[C@@]12CCO[C@@H]1CCN(C(=O)Cc1ccccc1F)C2`, the Percent Effect in assay [1] is 0.597%; in assay [2], 19.2%; in assay [3] it was -6.38%; in assay [4] it was 8.82%; in the assay on Trypanosoma cruzi it was -0.595%; in [5] it was -3.19%. Moreover, the Percent Effect is 12.2% in [6]; 5.78% in the assay filed under Homo sapiens; 8.33% in assay [7]; 11.1% in assay [8]; -3.06% in assay [9].
`CCOC(=O)CN1CCC(C(=O)c2cc(F)ccc2F)CC1`: the Percent Effect in [1] was -9.27%; in [2], -5.26%; in [3], -10.9%; in assay [4], 11.4%; with Trypanosoma cruzi, 12.4%; in [5], -1.53%. Besides, the Percent Effect is 4.01% in assay [6]; 2.26% in the assay listed under Homo sapiens; 5.39% in [7]; 7.32% in assay [8]; -11.5% in assay [9].
As for `C[C@H]1C[C@H]2CN(C(=O)c3ccncn3)CC[C@H]2O1`, the Percent Effect in assay [1] is -6.88%; in assay [2], 2.7%; in [3] it was -0.849%; in assay [4], -1.39%; with Trypanosoma cruzi, 2.54%; in assay [5] it was 2.08%. The Percent Effect in assay [6] was 12.1%; in the assay filed under Homo sapiens it was -0.328%; in assay [7], 6.93%; in [8], 1.22%; in assay [9], -3.3%.
As for `CCC(CNC(=O)c1ccc(Br)o1)N1CCc2ccccc2C1` (stereo unspecified), the Percent Effect was -2.45% in assay [1]; -2.7% in assay [2]; -0.754% in [3]; 2.18% in assay [4]; 2.51% in the assay on Trypanosoma cruzi; -2.38% in assay [5]. For the same compound, the Percent Effect in [6] is 10.9%; in the assay filed under Homo sapiens it was 11.9%; in assay [7], 0.529%; in assay [8] it was -4.88%; in assay [9], -2.21%.
`CCOc1ncccc1NC(=O)N1CCCCCC1`: the Percent Effect was -4.07% in assay [1]; 5.41% in [2]; 0.669% in [3]; 8.62% in [4]; -0.836% in the assay on Trypanosoma cruzi; -1.29% in assay [5]. In addition, the Percent Effect in assay [6] was 0.179%; in the assay filed under Homo sapiens, 13.2%; in assay [7] it was 2.97%; in assay [8], 6.1%; in [9], 1.09%.
With `Cc1cc(C(=O)N2CCCCC2c2nc(C)cs2)[nH]n1` (stereo unspecified), the Percent Effect is -4.07% in [1]; 5.2% in assay [2]; 0.468% in [3]; -1.4% in [4]; 5.62% in the assay with Trypanosoma cruzi; -4.27% in [5]. Moreover, the Percent Effect in assay [6] was -2.03%; in the assay listed under Homo sapiens, -9.54%; in [7], 4.85%; in assay [8], 12.2%; in [9], 84.3%.
Regarding `CC1CN(C)c2ccccc2CN1C(=O)CSc1ccncc1` (stereo unspecified), the Percent Effect in assay [1] was -1.53%; in assay [2] it was 11%; in assay [3], 2.54%; in assay [4], 1.63%; in the assay on Trypanosoma cruzi it was 0.783%; in assay [5], 2.73%. Also, the Percent Effect is 2.48% in assay [6]; 17.3% in the assay filed under Homo sapiens; 6.45% in [7]; 7.5% in [8]; -6.19% in [9].

The values are drawn from ChEMBL document CHEMBL3988442, “University of Dundee, Small-Polar-MMV Screening Library” (2021).
